This note sets out measurements from PubChem BioAssay (EPA / NIEHS).

Active and inactive are the calls of the source. How the source made its calls: active means hit-call score of the fitted dose curve at least 0.9, where 1 is the maximum; inactive means score below 0.9.

The assay in a line: ATG_NF_kB_CIS: Attagene CIS-FACTORIAL HepG2 Assay for human Nuclear Factor Kappa B (NF-kB) (AID 2282991). As to conditions: HepG2 Attagene cis-factorial NF-kB reporter mRNA; actives raise or lower the signal. As to the method:
ATG_CIS is a cell-based, multiplexed-readout assay that uses HepG2, a human liver cell line, with measurements taken at 24 hours after chemical dosing in a 24-well plate.ATG_NF_kB_CIS is one of 52 assay component(s) measured or calculated from the ATG_CIS assay. It is designed to make measurements of mRNA induction, a form of inducible reporter, as detected with fluorescence intensity signals by Reverse transcription polymerase chain reaction (RT-PCR) and Capillary electrophoresis technology.Data from the assay component ATG_NF_kB_CIS was analyzed into 1 assay endpoint. This assay endpoint, ATG_NF_kB_CIS, was analyzed with bidirectional fitting relative to DMSO as the negative control and baseline of activity. Using a type of inducible reporter, measures of mRNA for gain or loss-of-signal activity can be used to understand the reporter gene at the transcription factor-level as they relate to the gene NFKB1. Furthermore, this assay endpoint can be referred to as a primary readout, because this assay has produced multiple assay endpoints where this one serves a reporter gene function. To generalize the intended target to other relatable targets, this assay endpoint is annotated to the dna binding intended target family, where the subfamily is NF-kappa B.
Human liver HepG2 cells are transiently transfected with multiple reporter transcription units (MRTUs) in 6-well plates using FuGene 6 reagent (Roche; 3 ml FuGene/1 mg DNA). The MRTU constructs are regulated by a cis-regulating element (promoter). […] A major difference between the CIS and TRANS system is that in CIS activities of endogenous TFs are measured, whereas the TRANS assay evaluates changes in activities of exogenous, chimeric NR-Gal4 proteins. […] At the end of 24 hour incubation, total RNA was isolated using TriZol reagent (Invitrogen). The isolated RNA is then reverse-transcribed using oligo(dT) primer and Mo-MLV reverse transcriptase (Invitrogen) with DNAse I (Ambion) treatment for 30 min. The one-tenth of the produced cDNA was amplified by PCR using Taq DNA polymerase (Invitrogen) and two reporter sequence-specific primers. The PCR products were fluorescently labeled by primer extension with 6-arboxyfluorescein (6-FAM) 5'-labeled reporter sequence-specific primer (2 min at 95 C, 20 s at 68 C and 10 min at 72 C) and these products were digested with 5U of HpaI (New England Biolabs) for 2h at 37 C. The fragments were purified using Qiaquick PCR columns (Qiagen), analyzed on an ABI 3130xL genetic analyzer (Applied Biosystems) with peak positions identified by using a set of X-rhodamine (ROX)-labeled MapMarker1000 molecular weight standards (BioVentures). The raw capillary electrophoresis data was processed using Attagraph software (Attagene).
For `COC=O`, the molecule was classed as inactive.

Consider `CNC(=S)N(C)C`, for which the molecule was classed as inactive. `CCCC(C)CCC(C)=O` (stereo not given): the result was inactive.

In the case of `C=CCOc1c(Br)cc(Br)cc1Br`, the result was inactive. In the case of `CC(=O)OCCC1CCCCC1`, the result was inactive. `CCOC(F)(F)C(F)(F)C(F)(F)C(F)(F)F`: the outcome was inactive. As to `NCCCN1CCN(CCCN)CC1`, the molecule was classed as inactive. Take `CC1(C)[C@H]2CC[C@]1(C)C(=O)C2`: the result was inactive. Still for that read-out and setting: under `CCCCCC(C)O` (stereo not given) stands “inactive”; under `CCCCOCCOC(=O)COc1nc(Cl)c(Cl)cc1Cl`, “inactive”; under `Cn1c([N+](=O)[O-])cnc1COC(N)=O`, “inactive”. Consider `O=C1CCCCCCCCCCC(=O)OCCO1`, for which the molecule was classed as inactive.

One may read the AC50 as the concentration giving half of the maximal activity seen. For the molecule `CCOC(=O)c1ccccc1C(=C1C=C(Br)C(=O)C(Br)=C1)c1cc(Br)c(O)c(Br)c1`, the concentration at half-maximal activity (AC50) is 43 µM (active). Turning to `CC[C@H]1OC(=O)[C@H](C)[C@@H](O[C@H]2C[C@@](C)(OC)[C@@H](O)[C@H](C)O2)[C@H](C)[C@@H](O[C@@H]2O[C@H](C)C[C@H](N(C)C)[C@H]2O)[C@](C)(O)C[C@@H](C)C(=NOCOCCOC)[C@H](C)[C@@H](O)[C@]1(C)O`, the result was inactive. Consider `Cc1cc(=O)n(-c2ccccc2)n1C`, for which the molecule was called inactive. Same read-out and setting: under `Cc1cnc(NC(=O)C2=C(O)c3ccccc3S(=O)(=O)N2C)s1` stands “inactive”; under `CC(C)c1ccc2cc(C(C)C)ccc2c1`, “inactive”; under `COC(F)(F)C(F)(C(F)(F)F)C(F)(F)F`, “inactive”.

As to `CCCCC/C=C\CCC=O`, the call was inactive.

As to `Nc1ccc(Oc2ccc(N)c(N)c2)cc1`, the molecule was called inactive.

With `COCc1c(C(C)C)nc(C(C)C)c(/C=C/[C@@H](O)C[C@@H](O)CC(=O)O)c1-c1ccc(F)cc1`, the molecule was classed as inactive. For the molecule `O=CC1CC1`, the molecule was classed as inactive. As for `Oc1ccc(Cl)cc1Cc1cc(Cl)ccc1O`, the outcome was inactive.

As to `CC(C)C(=O)C(C)C`, the call was inactive. Regarding `[Cl][Bi]([Cl])([c]1ccccc1)([c]1ccccc1)[c]1ccccc1`, the AC50 was 0.463 µM (active). Take `C/C=C\C/C=C/CCCCCCCCOC(C)=O`: the AC50 was 42.8 µM (active). Consider `O=c1n(CCO)c(=O)n(CCO)c(=O)n1CCO`, for which the outcome was inactive.

`O=C1CCC(=O)N1Cl`: the call was inactive. On the same count and under the same terms, under `C=CCOCC(O)CCl` (stereo not given) stands “inactive”; under `CC(C)=CC1CC(C)CCO1` (stereo not given), “inactive”. Consider `CCC(=O)Oc1ccc(/C(CC)=C(\CC)c2ccc(OC(=O)CC)cc2)cc1`, for which the AC50 is 33.7 µM (active). On to `CCCOCCOCCOCCO`, for which the outcome was inactive.

For the molecule `CCOC(=O)N1CCC(=C2c3ccc(Cl)cc3CCc3cccnc32)CC1`, the molecule was classed as inactive. `O=P(O)(O)Oc1ccccc1`: the molecule was called inactive. For `O=C(O)c1cc2ccccc2nc1C(=O)O`, the molecule was called inactive. As for `CCCC(=O)OCc1ccccc1`, the result was inactive.

Turning to `CC(=O)OC1C2(C)CCC(C2)C1(C)C` (stereo not given), the molecule was called inactive. On to `O=C(OCC1CCC2OC2C1)C1CCC2OC2C1` (stereo not given), for which the molecule was classed as inactive.

For `CCCCCCCCCCCCCCCC(=O)OCC`, the call was inactive.

As to `Cc1cc(C)c(C)cc1C`, the outcome was inactive.
